Assay results from PubChem BioAssay.
Unmarked numbers belong to inactive results. How the calls were made is not given here.

target: Pantothenate synthetase (Mycobacterium tuberculosis (strain ATCC 25618 / H37Rv)) (UniProt P9WIL5); assay: Coupled enzyme confirmation of inhibitors against recombinant Mtb PanC (AID 375); details: coupled enzyme assay; at 10 µM, active compounds read high;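 further: 0% = full reaction with vehicle and 100% = no enzyme background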
Sequence (P9WIL5 whole entry, looked up): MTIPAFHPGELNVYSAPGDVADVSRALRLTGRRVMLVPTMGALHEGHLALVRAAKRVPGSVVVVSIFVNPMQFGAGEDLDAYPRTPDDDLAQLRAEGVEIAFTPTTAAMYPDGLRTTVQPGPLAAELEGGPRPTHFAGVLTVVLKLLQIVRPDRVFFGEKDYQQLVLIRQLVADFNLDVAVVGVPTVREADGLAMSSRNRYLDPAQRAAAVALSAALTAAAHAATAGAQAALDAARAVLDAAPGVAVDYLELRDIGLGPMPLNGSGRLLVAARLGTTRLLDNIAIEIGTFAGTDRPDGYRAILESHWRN

SMILES | inhibition [%]
O=C(NCc1nc2ccccc2[nH]1)c1ccco1 | 0
CC(=O)Nc1ccc(Cc2ccncc2)cc1 | 0
COc1ccc(N(CC(=O)NCCSC(C)(C)C)S(C)(=O)=O)c(OC)c1 | 2
CN1CCCN(CC(O)COCc2cccs2)CC1 (stereo not drawn) | 0
Cc1nnc2n(-c3ccccc3)c(=O)c3c4c(sc3n12)CCCC4 | 2
O=C(CN(C1CCCCC1)S(=O)(=O)c1ccccc1)NCc1cccnc1 | 0
Cn1c(N2CCC(C(N)=O)CC2)nc2c1c(=O)n(Cc1ccc(Br)cc1)c(=O)n2C | 0
COc1ccc(NC(=O)CN2CCCCC2)cc1 | 0
CC(C)OC(=O)c1cc(=O)[nH]c2ccccc12 | 0
c1nnc(NC2=NCCCCC2)s1 | 0
COC(=O)Cc1cc(=O)[nH]c(Nc2nc3ccccc3o2)n1 | 0
CCOCCCNS(=O)(=O)c1ccc2c(c1)oc(=O)n2CC(=O)OCC | 8
CCOC(=O)CC(=O)CSc1[nH]c(=O)cc(C)c1C#N | 8
Cc1ncoc1C(=O)Nc1ccccc1C(N)=O | 0
O=C(Cn1nnc(-c2cc(Cl)ccc2-n2cnnn2)n1)N1CCCc2ccccc21 | 0
CC1CCN(C(=O)CSCC(=O)Nc2nc(-c3cccs3)cs2)CC1 | 0
Cc1cccc2cc(C(c3nnnn3C(C)(C)C)N3CCN(C(=O)c4ccco4)CC3)c(=O)[nH]c12 (stereo not drawn) | 6
Cc1ccc2nc(NC(=O)C3CCN(S(=O)(=O)c4cccc5nsnc45)CC3)sc2c1 | 4
